Experimental findings from PubChem BioAssay (Tox21) are described below.

The structures appear in SMILES notation. Results filed as inconclusive are left out. A call without a number means that no potency is given here. Activity calls are given as the source filed them. The call rests on the fitted dose curve; in most records, active means well fitted cell-killing curve with a large enough effect in the repeat runs; inconclusive means weak or mixed curves, or effect the other way; inactive means flat fitted curve, though single readings scatter.

The test can be described thus: qHTS assay to identify small molecule antagonists of the estrogen receptor alpha (ER-alpha) signaling pathway using the BG1 cell line in the presence of 0.1 nM 17-beta-estradiol - cell viability counter screen (AID 1259241). Further: nearly all actives have a fitted effect of over 40% in size. The following applies: VM7Luc4E2 (BG1) viability, CellTiter-Fluor protease, 22 h, 0.1 nM estradiol agonist added; series mostly up to 92.4 µM. The text has this:
National Center for Advancing Translational Sciences [NCATS]
NIH Chemical Genomics Center [NCGC]
U.S. Environmental Protection Agency [EPA]
National Institutes of Environmental Health Sciences [NIEHS]
National Toxicology Program [NTP]
U.S. Food and Drug Administration [FDA]
Estrogen receptor (ER), a member of the nuclear hormone receptor plays an important role in development, metabolic homeostasis and reproduction. Two subtypes of ER, ER-alpha and ER-beta, have similar expression patterns with some uniqueness in both types. Endocrine disrupting chemicals (EDCs) and their interactions with steroid hormone receptors like ER causes disruption of normal endocrine function. Therefore, it is important to understand the effect of environmental chemicals in ER signaling pathway. For identifying ER antagonists, VM7Luc4E2 cell line was used to screen against Tox21 compound libraries.
VM7Luc4E2 cell line (provided by Denison MS, University of California) endogenously express full-length ER-alpha and is stably transfected with a plasmid containing four estrogen responsive elements (ERE) upstream of a luciferase reporter gene. The current screening for identification of ER-alpha inhibitors against Tox21 compound libraries used lower concentration (0.1 nM) of 17beta-Estradiol as a stimulator. The cytotoxicity of the Tox21 compound libraries against VM7Luc4E2 cell line was tested by measuring live-cell protease activity using CellTiter-Fluor assay in the same wells.
Tox21 Assay Protocol Summary:
VM7Luc4E2 cells were cultured in phenol red free assay medium containing 10% charcoal stripped FBS for 5 days prior to the assay. The cells were dispensed at 4,000 cells/well in 4 uL of assay medium into white wall/solid-bottom 1536-well plates (Corning Life Sciences, Corning, NY) using a Multidrop Combi (ThermoFisher Scientific, Waltham, MA) dispenser. After the assay plates were incubated at 37C and 5% CO2 for 24 hr, 23 nL of compounds dissolved in DMSO, positive controls or DMSO only was transferred to the assay plates by a Pintool station (Kalypsys, San Diego, CA). The transfer of compounds was followed by the addition of 1 uL of 0.1 nM (final concentration) agonist (17beta-Estradiol)/assay medium using a Flying Reagent Dispenser (FRD, Aurora Discovery, San Diego, CA). The plates were incubated at 37C and 5% CO2 for 22 hr. For cytotoxicity assay, 1 uL of CellTiter-Fluor reagent (Promega Corporation, Madison, WI) was added to each well using the FRD and after 30 min incubation at 37C and 5% CO2, The fluorescence intensity was measured using ViewLux plate reader (PerkinElmer, Shelton, CT).
For `Cc1ccc([N+](=O)[O-])cc1S(=O)(=O)O`, the Potency result is “inactive”.
As to `CC(=O)OCCOC(C)=O`, the Potency entry was “inactive”.
Under `O=C(OCC1CCC2OC2C1)C1CCC2OC2C1` (stereo not given) stands “inactive”; under `N#Cc1ccccc1`, “inactive”; under `CCCCCC(=O)O`, “inactive”.
Under `OCc1cccc(Oc2ccccc2)c1` stands “inactive”; under `O=C(O)Cn1c(=O)n(Cc2ccc(Br)cc2F)c(=O)c2ccc(Cl)cc21`, “inactive”; under `CC(=O)CCC=C(C)C`, “inactive”.
Under `CCOCC(=O)O` stands “inactive”; under `Nc1nc(N)nc(-c2ccccc2)n1`, “inactive”; under `Clc1ccccn1`, “inactive”.
With `CC(C)=CCl`, the Potency entry is “inactive”.
To `O=C1CCCC1` belongs “inactive”.
Under `CC(=O)OC1CC(C)OC(C)O1` (stereo not given) stands “inactive”.
To `NCCNCCN` belongs “inactive”.
With `C[C@]12CCC(=O)C=C1CC[C@@H]1[C@@H]2[C@@H](O)C[C@@]2(C)[C@H]1CC[C@]2(O)C(=O)CO`, the Potency result was “inactive”.
Under `CC(C)(Oc1ccc(CCNC(=O)c2ccc(Cl)cc2)cc1)C(=O)O` stands “inactive”; under `C=CC(C)CCCC(C)(C)O` (stereo not given), “inactive”.
As to `C[Si]1(C)O[Si](C)(C)O[Si](C)(C)O[Si](C)(C)O1`, the Potency entry was “inactive”.
To `CCc1ccccc1CC` belongs “inactive”.
For the compound `COCCOC(=O)c1ccccc1C(=O)OCCOC`, the Potency result was “inactive”.
Under `COc1ccc(CCC(C)=O)cc1` stands “inactive”.
To `C=C(C)CNCC` belongs “inactive”; to `O=[N+]([O-])c1ccc2nc[nH]c2c1`, “inactive”; to `Brc1ccc(Br)c(Br)c1`, “inactive”.
To `CC(C)OC(=O)COc1ccc(Cl)cc1Cl` belongs “inactive”.
For `COc1ccc([N+](=O)[O-])cc1N`, the Potency entry was “inactive”.
On to `CC(C)OP(=O)(CP(=O)(OC(C)C)OC(C)C)OC(C)C`, for which the Potency result was “inactive”.
To `CCCCCCCC=O` belongs “inactive”; to `O=C1c2ccccc2CCc2ccccc21`, “inactive”.
To `NCCCCCCN` belongs “inactive”; to `CC(C)(C#N)c1cc(Cn2cncn2)cc(C(C)(C)C#N)c1`, “inactive”; to `CN(C)c1ccc(O)c2c1C[C@H]1C[C@H]3[C@H](N(C)C)C(=O)C(C(N)=O)=C(O)[C@@]3(O)C(=O)C1=C2O`, “inactive”.
To `CCCCCCCCCCCCCCCCO` belongs “inactive”; to `NCCN1CCNCC1`, “inactive”; to `O=c1[nH]cnc2[nH]ncc12`, “inactive”.
As to `COC(=O)c1cccnc1`, the Potency entry is “inactive”.
To `CCCCCCCCCCCC(=O)OC` belongs “inactive”; to `CC(C)(C)c1cc(Cc2cc(C(C)(C)C)c(O)c(C(C)(C)C)c2)cc(C(C)(C)C)c1O`, “inactive”.
Under `C=CC(=O)OCCC(=O)O` stands “inactive”.
